# Measurements from the supplement of paper PMC6555819.
# What was measured:
# Assay in all cases: PBM binding z-score (relative to random genomic background probes); higher = stronger binding; sequences stand for … in GC…GCGATTGACAGCGTAGAATGAAGG
# [1] = test system: FXR:RXRa (NR concentration 270 nM, RXRa partner concentration 90 nM)
# In short: (§1)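 Random background probes are the reference for binding z-scores. These scores derive from regression-normalized fluorescence on custom Agilent 4×180K protein-binding microarrays incubated 1 h with ligand-free nuclear receptor dimers. Binding was detected with antibodies against each partner (one per run).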
# [2] = test system: LXRa:RXRa (NR concentration 270 nM, RXRa partner concentration 90 nM)
# In short: as §1
# [3] = test system: LXRa homodimer (NR concentration 270 nM)
# In short: as §1
# [4] = test system: LXRb:RXRa (NR concentration 270 nM, RXRa partner concentration 90 nM)
# In short: as §1
# [5] = test system: LXRb homodimer (NR concentration 270 nM)
# In short: as §1
# [6] = test system: PPARa:RXRa (NR concentration 270 nM, RXRa partner concentration 90 nM)
# In short: as §1
# [7] = test system: PPARg:RXRa (NR concentration 180 nM, RXRa partner concentration 90 nM)
# In short: as §1
# [8] = test system: PPARg:RXRa 270nM:90nM, anti-RXR (NR concentration 270 nM, RXRa partner concentration 90 nM)
# In short: as §1
# [9] = test system: PPARg:RXRa 30nM:10nM, anti-RXR (NR concentration 30 nM, RXRa partner concentration 10 nM)
# In short: as §1
# [10] = test system: PPARg:RXRa 90nM:30nM, anti-RXR (NR concentration 90 nM, RXRa partner concentration 30 nM)
# In short: as §1
Sequence,PBM binding z-score [1],PBM binding z-score [2],PBM binding z-score [3],PBM binding z-score [4],PBM binding z-score [5],PBM binding z-score [6],PBM binding z-score [7],PBM binding z-score [8],PBM binding z-score [9],PBM binding z-score [10]
GGAACGAGGGCATTCGCGTTGATAGCATGGCGAT,0.794,1.04,-0.65,0.18,-0.618,1.5,0.776,0.655,-0.361,0.136
TCGAGTAGGTTACCAACGGGGCATTCAGCTTTCT,0.106,1.75,-0.787,0.579,-1.13,1.15,0.374,1.13,1.03,0.692
TCTCGGAGGACACGAAGGTCAGAGCCTTCCAGAG,1.54,1.56,-0.0178,1.35,-0.905,2.1,0.565,1.76,2.02,1.7
ATCGAAAGGTCGAAGGTGAGTAGACCCACCCGAA,4.66,3.33,-0.000535,2.34,0.52,4.56,4.92,4.7,1.93,4.2
TGTTGTAGATCAAAGGTTAAGAAAGCCGAAGCCT,1.59,2.17,0.185,1.96,0.623,4.47,7.96,7.88,7.16,9.01
TCTATTAGTTGATTAGGGCCACCGAAACAGCGGA,0.951,0.434,0.125,0.653,0.614,0.786,-0.0833,1.9,3.63,2.7
AGAACGAGGGCACACTGAGTTGATAGCAGAGTAG,0.801,0.517,-0.135,0.356,-0.454,2.02,1.96,1.64,0.493,1.01
TGAATGAGGTTAAAAGATCAGGGAACGTTGCAAA,2.41,2.05,-0.107,1.55,-0.114,3.8,2.57,3.45,1.49,2.53
GATACAGGGTCAGCTAGAGGCCTGAGTATGGAAA,4.07,2.14,-0.546,1.75,-0.639,4.25,3.02,2.86,0.545,1.56
AATACAGCGTCACTAGGCCAGAGTAGGTACGAAT,-0.287,-0.499,-0.588,-0.808,-0.279,0.0154,0.87,0.513,0.103,0.0712
AGAATGAGGTTATTGAGATCAGGGAATTGCGGTC,2.32,1.71,0.125,1.34,-0.146,2.79,1.67,2.07,0.258,1.31
CCTATTAGTTGACCATAAGGGCAAGCGAAGCTCG,0.766,0.114,0.254,0.218,0.573,0.369,0.36,0.458,-0.0041,0.237
TAGCCTAGGTCAATCAGGGGCCAGTATAGAAAGC,3.77,2.77,0.313,2.59,0.0516,3.34,2.24,2.28,0.674,1.76
AGAACGAGGACACGCTGAGTTGATAGCAGAGTAG,0.477,-0.638,-0.296,-0.945,-0.622,-0.44,0.748,-0.466,0.251,-0.327
TGAATGAGGCTAAAGATCAGGGAACGTGGCGTCG,-0.481,-0.541,-0.699,-0.926,-0.646,1.97,2.96,4.9,3.03,4.67
TAGCCTAGGTCATGCGGGCTAGTATAGTGTCGGC,3.65,2.96,0.103,1.54,-0.594,3.43,2.07,2.14,0.00724,0.957
AGTCAAAGTTCAGGACGAGGTATCGTAAAGCACG,3.59,3.83,1.22,1.59,-0.0231,2.98,3.89,4.58,1.74,3.93
CTTCAAAGTTCAAGGTAACGTAACAGAAAGCAGC,5.99,5.87,3.59,3.5,1.19,4.48,2.86,3.83,1.15,2.43
GCGACTCGGGCAAAGCAGGTTACCATAAGGTTGG,-0.00273,-0.166,-0.636,-0.448,-1.41,0.221,0.413,-0.165,-0.926,-0.846
TCATATAGGTAAAGGGGAAAGTCGAACGATATGA,0.639,0.796,-0.0838,0.901,0.0683,2.18,2.99,4.18,4.55,4.52
ACAGACAGGTAATGAAGGTAACTCAGGCTATCAT,0.224,0.251,0.0515,0.0112,0.161,0.173,0.58,-0.0336,-0.0735,-0.327
ATCTCTAGGTAAAGATAGTTCCGTGAATGCAAAT,0.0722,-0.0482,0.14,-0.171,0.352,0.22,0.326,0.273,0.172,0.366
GCGACTGGGGCATCAACAGGTTACCATAACTTAA,-0.21,0.22,-0.147,1.42,-0.367,1.48,1.15,0.92,-0.0267,0.231
GCATATAGGGAATACAAGGTGAAAGTCCGATTGT,0.23,-0.211,-0.101,-0.103,-0.489,0.924,0.818,0.797,0.0214,0.338
